The values that follow come from the supplement of paper PMC10037445.

Experiment [1] concerns RAW-Dual. In words: NF-kB SEAP reporter activity, fold change vs agonist alone; higher = enhanced NF-kB activity. The method in brief:
(§1)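 Library stock was pin-tooled at 50 nL into 384-well plates of RAW-Dual macrophages (50,000 cells/well, DMEM), followed 1 h later by a PRR agonist, and the cells were kept at 37 °C, 5% CO2. Supernatant collected after 20 hours was read for IRF by QuantiLuc luminescence and for NF-κB by QuantiBlue absorbance at 620 nm. Reporter activity is fold change over agonist-alone wells, and a well counted as cytotoxic when its IncuCyte confluency was below 70% of agonist controls in both mask sets.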

In experiment [2] the test system is RAW-Dual. Put plainly: NF-kB SEAP reporter activity, fold change vs agonist alone; cytotoxicity flag (confluency mask): not cytotoxic; higher = enhanced NF-kB activity. Put shortly:
as §1

For experiment [3], the system named is RAW-Dual. Put plainly: NF-kB SEAP reporter activity, fold change vs agonist alone; cytotoxicity flag (confluency mask): cytotoxic (confluency <70% of control); higher = enhanced NF-kB activity. The method in brief:
as §1

Setting [4] is: library stock concentration (final ~1000-fold dilution): 10 mM, cytotoxicity flag (confluency mask): not cytotoxic, agonist: Imiquimod (TLR7) […].
Where [5] appears, read: library stock concentration (final ~1000-fold dilution): 10 mM, cytotoxicity flag (confluency mask): not cytotoxic, agonist: MPLA (TLR4) […].
Setting [6] is: agonist: ODN 1826 (TLR9) 0.5 ug/mL.
The mark [7] stands for this setting: agonist: Pam2CSK4 (TLR2/6) 0.1 ug/mL.
Setting [8] is: agonist: Pam3CSK4 (TLR2/1) 0.1 ug/mL.
The mark [9] stands for this setting: library stock concentration (final ~1000-fold dilution): 10 mM, cytotoxicity flag (confluency mask): cytotoxic (confluency <70% of control), agonist: Imiquimod (TLR7) […].
Where [10] appears, read: library stock concentration (final ~1000-fold dilution): 10 mM, cytotoxicity flag (confluency mask): cytotoxic (confluency <70% of control), agonist: MPLA (TLR4) […].

Molecules are shown by their SMILES. The full ranking holds about 2,900 compounds; the median of “NF-kB SEAP reporter activity, fold change vs agonist alone” is about 0.99, and the highest 2% start at about 2.6. What follows is part of a selection rich in the highest values, with near analogues and random picks from the rest.

As for `O=C(Nc1ccncc1)c1cc([N+](=O)[O-])ccc1Cl`, the results for the “NF-kB SEAP reporter activity” value with RAW-Dual [1] (setting [4]) and with RAW-Dual [1] (setting [5]) were 0.837 and 0.684, respectively.

As to `CC(ONC(=O)c1cc(C(F)(F)F)cc(C(F)(F)F)c1)C(=O)Nc1ccc(Cl)cc1` (stereo unspecified), the “NF-kB SEAP reporter activity” value with RAW-Dual [1] (setting [4]) came out at 0.98; with RAW-Dual [1] (setting [5]), 1.4.

Turning to `Cc1c(-c2ccc(C(N)=O)c3[nH]c4cc(C(C)(C)O)ccc4c23)cccc1-n1cnc2ccccc2c1=O`, the “NF-kB SEAP reporter activity” value was 1.76 in the experiment with RAW-Dual [1] (setting [4]) and 1.37 in the experiment on RAW-Dual [1] (setting [5]).

With `Cc1c(-c2ccc(C(N)=O)c3[nH]c4cc(C(C)(C)O)ccc4c23)cccc1-n1cnc2ccccc2c1=O` (library stock concentration (final ~1000-fold dilution): 10 mM), the “NF-kB SEAP reporter activity” value in the experiment on RAW-Dual [2] (agonist: LPS (TLR4) 0.1 ug/mL) stood at 1.25; in the experiment on RAW-Dual [2] (setting [6]), 1.1; with RAW-Dual [2] (setting [7]) it was 0.537; in the experiment on RAW-Dual [2] (setting [8]), 0.833.

With `CC(O)C1C(=O)N2C(C(=O)O)=C(SCCNC=N)CC12.O` (stereo unspecified), the “NF-kB SEAP reporter activity” value in the experiment with RAW-Dual [1] (library stock concentration (final ~1000-fold dilution): 10 mM water, cytotoxicity flag (confluency mask): not cytotoxic, agonist: Imiquimod (TLR7) […]) worked out at 0.896; in the experiment on RAW-Dual [1] (library stock concentration (final ~1000-fold dilution): 10 mM water, cytotoxicity flag (confluency mask): not cytotoxic, agonist: MPLA (TLR4) […]) it was 1.02.

In the case of `CC(O)C1C(=O)N2C(C(=O)O)=C(SCCNC=N)CC12.O` (stereo unspecified) (library stock concentration (final ~1000-fold dilution): 10 mM water), the “NF-kB SEAP reporter activity” value worked out at 1.41 in the experiment with RAW-Dual [2] (agonist: LPS (TLR4) 0.1 ug/mL), 1.16 in the experiment on RAW-Dual [2] (setting [6]), 1.23 in the experiment on RAW-Dual [2] (setting [7]) and 1.07 in the experiment with RAW-Dual [2] (setting [8]).

Regarding `CCCn1c(NC(=O)c2cccc(C(N)=O)c2)nc2ccccc21` (library stock concentration (final ~1000-fold dilution): 10 mM), the “NF-kB SEAP reporter activity” value in the experiment on RAW-Dual [2] (agonist: LPS (TLR4) 0.1 ug/mL) stood at 0.482; in the experiment with RAW-Dual [2] (setting [6]), 0.333; in the experiment on RAW-Dual [2] (setting [7]), 0.143; in the experiment on RAW-Dual [2] (setting [8]) it was 0.205.

Regarding `CCCn1c(NC(=O)c2cccc(C(N)=O)c2)nc2ccccc21`, the “NF-kB SEAP reporter activity” value turned out to be 0.36 in the experiment with RAW-Dual [1] (setting [4]) and 0.54 in the experiment with RAW-Dual [1] (setting [5]).

Turning to `COc1ccc(N2C(=O)/C(=C/c3ccc([N+](=O)[O-])s3)SC2=S)cc1` (library stock concentration (final ~1000-fold dilution): 10 mM), the “NF-kB SEAP reporter activity” value in the experiment with RAW-Dual [3] (agonist: LPS (TLR4) 0.1 ug/mL) was 0.439; in the experiment with RAW-Dual [3] (setting [6]), 2.23; with RAW-Dual [3] (setting [7]), 0.267; in the experiment on RAW-Dual [3] (setting [8]) it was 0.382.

`COc1ccc(N2C(=O)/C(=C/c3ccc([N+](=O)[O-])s3)SC2=S)cc1`: the figures for the “NF-kB SEAP reporter activity” value in the experiment on RAW-Dual [1] (setting [9]) and in the experiment with RAW-Dual [1] (setting [10]) were 1.65 and 1.63, respectively.

For `CC(NC(=O)/C(C#N)=C/c1cccc(Br)n1)c1ccccc1` (stereo unspecified) (library stock concentration (final ~1000-fold dilution): 10 mM), the “NF-kB SEAP reporter activity” value is 0.233 in the experiment on RAW-Dual [3] (agonist: LPS (TLR4) 0.1 ug/mL), 0.186 with RAW-Dual [3] (setting [6]), 0.0992 with RAW-Dual [3] (setting [7]) and 0.136 with RAW-Dual [3] (setting [8]).

Consider `CC(NC(=O)/C(C#N)=C/c1cccc(Br)n1)c1ccccc1` (stereo unspecified), for which the “NF-kB SEAP reporter activity” value in the experiment with RAW-Dual [1] (setting [9]) is 0.268; in the experiment with RAW-Dual [1] (setting [10]) it was 0.204.

With `CCC1OC(=O)C(C)(F)C(=O)C(C)C(OC2OC(C)CC(N(C)C)C2O)C(C)(OC)CC(C)C(=O)C(C)C2N(CCCCn3cc(-c4cccc(N)c4)nn3)C(=O)OC12C` (stereo unspecified) (library stock concentration (final ~1000-fold dilution): 10 mM), the “NF-kB SEAP reporter activity” value was 1.47 in the experiment with RAW-Dual [2] (agonist: LPS (TLR4) 0.1 ug/mL), 0.196 in the experiment on RAW-Dual [2] (setting [6]), 0.966 with RAW-Dual [2] (setting [7]) and 0.98 in the experiment on RAW-Dual [2] (setting [8]).

Take `CCC1OC(=O)C(C)(F)C(=O)C(C)C(OC2OC(C)CC(N(C)C)C2O)C(C)(OC)CC(C)C(=O)C(C)C2N(CCCCn3cc(-c4cccc(N)c4)nn3)C(=O)OC12C` (stereo unspecified): in the experiment with RAW-Dual [1] (setting [5]), the “NF-kB SEAP reporter activity” value was found to be 1.53.

Take `Nc1nc(-c2ccco2)c2cnn(Cc3ccccc3F)c2n1` (library stock concentration (final ~1000-fold dilution): 10 mM): the “NF-kB SEAP reporter activity” value in the experiment on RAW-Dual [2] (agonist: LPS (TLR4) 0.1 ug/mL) turned out to be 1.11; in the experiment on RAW-Dual [2] (setting [6]) it was 1.1; in the experiment on RAW-Dual [2] (setting [7]) it was 1.03; in the experiment with RAW-Dual [2] (setting [8]), 1.08.

With `Nc1nc(-c2ccco2)c2cnn(Cc3ccccc3F)c2n1`, the figures for the “NF-kB SEAP reporter activity” value with RAW-Dual [1] (setting [4]) and with RAW-Dual [1] (setting [5]) were 1.05 and 1.22, respectively.

For `NS(=O)(=O)c1ccc(NC(=S)N2CCN(C/C=C/c3ccccc3)CC2)cc1` (library stock concentration (final ~1000-fold dilution): 10 mM), the “NF-kB SEAP reporter activity” value in the experiment with RAW-Dual [2] (agonist: LPS (TLR4) 0.1 ug/mL) turned out to be 1.42; in the experiment on RAW-Dual [2] (setting [6]) it was 1.17; with RAW-Dual [2] (setting [7]), 0.787; with RAW-Dual [2] (setting [8]), 0.825.

As to `NS(=O)(=O)c1ccc(NC(=S)N2CCN(C/C=C/c3ccccc3)CC2)cc1`, the “NF-kB SEAP reporter activity” value with RAW-Dual [1] (setting [4]) was determined as 1.02; in the experiment on RAW-Dual [1] (setting [5]), 1.1.
